Results taken from PubChem BioAssay.

Each compound was assayed against Calmodulin-1 (Homo sapiens) (UniProt P0DP23) (assay: small molecules binding calmodulin-1 with EGTA – biochemical, small-molecule microarray, Cy5-labelled CALM1, profiling panel (AID 1111;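 note: labelled calmodulin applied in Tris saline Tween buffer holding calcium plus EGTA and DTT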)). Settings: Cy5-CALM1 binding fluorescence, higher = more signal.
With `COCCOC(=O)N1C(=O)[C@@]2(c3cc(C#CCC(C(=O)OC)C(=O)OC)ccc31)[C@H](C(=O)N1CCCCCCC1)[C@H]1C(=O)O[C@H](c3ccccc3)[C@H](c3ccccc3)N1[C@@H]2c1ccc(OCCO)cc1` the composite z-score was 2.48. Compound `C=C(CCCC)/C(=C/C[C@H](OC(C)=O)c1ccc(CO)o1)c1cnc2ccccc2c1` has a composite z-score of 0.229. With `[N-]=[N+]=NCc1ccccc1[C@@H]1OC(c2ccc(OCCCO)cc2)=N[C@]1(Cc1ccccc1)C(=O)N1CCCCC1` the composite z-score was 1.4. For `C=CCNC(=O)[C@@H]1[C@H]2C(=O)O[C@H](c3ccccc3)[C@H](c3ccccc3)N2[C@H](c2ccc(OCCO)cc2)[C@@]12C(=O)Nc1ccccc12`, the composite z-score was 0.705. In the case of `O=C1OCCC=C[C@H]2OC34C=CCN(Cc5ccccc5)C(=O)[C@H]3N(CCCCCO)C(=O)[C@@H]4C12` (stereo not given in full), the composite z-score is reported as -0.565. In the case of `COc1ccccc1CN1C(=O)c2ccccc2[C@@H](C(=O)NCCN2CCOCC2)[C@@H]1c1ccc(CO)cc1`, the composite z-score is reported as -0.652. Work on `CN1CCC(CCCO)=CC1c1ccc(CN2CCCC2)cc1` (stereo not given) yielded a composite z-score of -0.561. In the case of `COCCOC(=O)N1C(=O)[C@@]2(c3cc(C#CCCO)ccc31)[C@H](c1ccc(O)cc1)N1[C@H](c3ccccc3)[C@H](c3ccccc3)OC(=O)[C@H]1[C@@H]2C(N)=O`, the composite z-score is reported as -0.523. Compound `C[C@]1(C(=O)NCc2ccccc2)c2ccccc2C(=O)N(Cc2ccc(OC(F)(F)F)cc2)[C@H]1c1ccc(CO)cc1` has a composite z-score of -0.119. In the case of `COc1ccc([Si](C)(C)[C@@H]2[C@@H](CCn3cc([C@H](O)c4ccccc4)nn3)O[C@]3(C(=O)N(Cc4ccc(N5C(=O)c6cccc7cccc5c67)cc4)c4ccccc43)[C@H]2C)cc1`, the composite z-score is reported as 0.273. In the case of `[N-]=[N+]=NCc1ccccc1C[C@@]1(C(=O)NCC(O)CO)N=C(c2ccc(OCCCO)cc2)O[C@@H]1c1ccccc1CN=[N+]=[N-]` (stereo not given in full), the composite z-score is reported as 2.11. Compound `C=CC[C@@H](OC(=O)Nc1ccc(OC)cc1)c1ccc(O)c2ccccc12` has a composite z-score of 0.0871. Compound `CCOC(=O)C[C@H]1[C@H](OC(=O)c2ccccc2-c2ccccc2)[C@@H](NC(=O)c2ccc3ccccc3c2)c2cc(OCCCO)ccc2N1C(=O)c1ccc2ccccc2n1` has a composite z-score of 0.0796. `N#Cc1ccc(NN2C(C(O)c3ccc([N+](=O)[O-])cc3)C=CC3C(=O)N(c4ccccc4)C(=O)C32)cc1` (stereo not given) was tested, and the composite z-score was 0.971. For `[N-]=[N+]=NCc1ccccc1[C@@H]1OC(c2ccc(OCCCO)cc2)=N[C@]1(Cc1ccccc1N=[N+]=[N-])C(=O)NCc1ccccc1`, the composite z-score was 1.34. `CCOC(=O)C[C@H]1[C@H](OC(=O)c2ccc(-c3ccccc3)cc2)[C@@H](NC(=O)c2ccc3ccccc3c2)c2cc(OCCCO)ccc2N1C(=O)Cc1ccc(OC)cc1` showed a composite z-score of 0.868. `CC(C)NC(=O)[C@@H]1c2ccccc2C(=O)N(Cc2ccccc2Cl)[C@H]1c1ccc(CO)cc1` was tested, and the composite z-score was -0.0984. `CCCCC(CC)C(O)C1C=CC2C(=O)N(c3ccccc3)C(=O)C2N1Nc1ccccc1` (stereo not given) gave a composite z-score of 1.25. In the case of `CC(C)C[C@@H]1NC(=O)[C@H]2C[C@@H](C(=O)NCCCCCNC(=O)CS)[C@@H](c3cccc(OCCO)c3)N2C1=O`, the composite z-score is reported as 0.193. With `CCC[C@@H]1C=C(C(=O)O)[C@H](c2ccc(C)cc2)N1S(=O)(=O)c1ccc(C)cc1` the composite z-score was 0.665. Compound `[N-]=[N+]=NCc1ccccc1[C@H]1OC(c2ccc(OCCCO)cc2)=N[C@@]1(CCS(=O)(=O)c1ccccc1)C(=O)N1CCOCC1` has a composite z-score of 2.58. Compound `C=CC(COC(C)=O)NS(=O)(=O)c1ccc(Br)cc1` (stereo not given) has a composite z-score of -0.467. `COCCOC(=O)N1C(=O)[C@@]2(c3cc(C#CCC(C(=O)OC)C(=O)OC)ccc31)[C@H](C(=O)N1CCN(c3ncccn3)CC1)[C@H]1C(=O)O[C@H](c3ccccc3)[C@H](c3ccccc3)N1[C@@H]2c1ccc(OCCO)cc1` was tested, and the composite z-score was 0.505. `Cc1cc(C)c(C(O)C2C=CC3C(=O)N(c4ccccc4)C(=O)C3N2Nc2ccc(C#N)cc2)c(C)c1` (stereo not given) gave a composite z-score of 2.56. `Cc1ccc(S[C@]2(C(=O)NC3CC3)CC(=O)N(C3CCCCC3)[C@@H]2c2ccc(CO)cc2I)cc1` gave a composite z-score of 0.224. With `CC(C)CNC(=O)[C@@]1(c2ccc([N+](=O)[O-])cc2)CC(=O)N(CC23CC4CC(CC(C4)C2)C3)[C@@H]1c1ccc(CO)cc1I` the composite z-score was 0.404. Work on `CC(C)c1ccc(NN2C(C(O)c3c(F)cccc3Cl)C=CC3C(=O)N(c4ccccc4)C(=O)C32)cc1` (stereo not given) yielded a composite z-score of 1.88. For `COCCOC(=O)N1C(=O)[C@@]2(c3cc(C#CCNC(N)=O)ccc31)[C@H](c1ccc(O)cc1)N1[C@H](c3ccccc3)[C@H](c3ccccc3)OC(=O)[C@H]1[C@@H]2C(=O)Nc1nc2ccccc2s1`, the composite z-score was 1.41. Work on `[N-]=[N+]=Nc1ccccc1[C@H]1OC(c2ccc(OCCCO)cc2)=N[C@@]1(CCS(=O)(=O)c1ccccc1)C(=O)O` yielded a composite z-score of 1.16. Work on `CC=CC(O)C1C=CC2C(=O)N(c3ccccc3)C(=O)C2N1Nc1ccc(C(C)C)cc1` (stereo not given) yielded a composite z-score of 1.42. Compound `COc1cccc(C(=O)O[C@H]2CC[C@]3(C)C4=C(CCC3C2(C)C)[C@]2(C)CC[C@H]([C@H](C)CCCC(C)C)[C@@]2(C)CC4)c1` (stereo not given in full) has a composite z-score of -0.0348. In the case of `CC(=O)NCCCC[C@@H]1NC(=O)[C@H]2C[C@@H](C(=O)NCCCCCC[N+](C)(C)C)[C@@H](c3cccc(OCCO)c3)N2C1=O`, the composite z-score is reported as 0.0227. `CC(C)c1ccc(NN2C(C(O)c3cccc(O)c3)C=CC3C(=O)N(c4ccccc4)C(=O)C32)cc1` (stereo not given) gave a composite z-score of 1.93. `O=C(CS)NCCCCCCNC(=O)[C@H]1C[C@H]2C(=O)N3CCC[C@H]3C(=O)N2[C@H]1c1cccc(OCCO)c1` gave a composite z-score of 0.803. With `C=C(C(=O)CC[C@H](OC(C)=O)c1ccc(OCCO)cc1)C(C)C` the composite z-score was -0.189.
